Test results taken from PubChem BioAssay (NCI).
Where “and” joins values, the source holds several entries; their conditions need not be identical. Equal entries are not always repeated. The panel holds about 83,000 compounds, 20% with a hit somewhere; the sample as a whole holds those more often.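 The endpoint reported here, percent growth, reads 100 for growth as untreated, 0 for no net growth and -100 for all cells dead.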 Calls of active or inactive are those of the source. Rule for the calls: active = growth percent below 10; inactive = the rest.

How the values were obtained:
[1] = system: UACC-62 melanoma; test: NCI-60 one-dose screen, 48 h (100 = growth as untreated, 0 = no growth, -100 = all killed); settings: 10 µM unless noted
[2] = system: TK-10 renal; test: as above; settings: 10 µM unless noted

Row | SMILES | growth [1] | growth [2]
1 | N#CC1(C#N)N[C@@H](c2ccsc2)[C@H]2C(=O)N(c3ccccc3)C(=O)[C@H]21 | 23.2% [100 µM] (inactive) and 0.172% [100 µM] (active) | 55.7% [100 µM] (inactive) and 30.9% [100 µM] (inactive)
2 | Cc1ccc(/C=C2/N=C(N/N=C\c3ccccc3)NC2=O)cc1 | 28.2% [100 µM] (inactive) and 56.4% [100 µM] (inactive) | -15.5% [100 µM] (active) and 0.251% [100 µM] (active)
3 | CC(C)O/N=C/c1cc(NC(=S)OC(C)C)ccc1Cl | 13.4% [100 µM] (inactive) and 21.6% [100 µM] (inactive) | 53.5% [100 µM] (inactive) and 36.1% [100 µM] (inactive)
4 | CC1CC(C(=O)OC2OC(COC3OC(CO)C(OC4OC(C)C(O)C(O)C4O)C(O)C3O)C(O)C(O)C2O)C2CCC3(C)C(=CCC4(C)C3CCC3C(C)(CO)C(O)C(O)CC34C)C2C1C (configuration not stated) | -93.3% [100 µM] (active) and -100% [100 µM] (active) | -65.8% [100 µM] (active) and -100% [100 µM] (active)
5 | Cc1ccc(/C=N/Nc2nncc3ccccc23)s1 | 6.4% [100 µM] (active) and 1.47% [100 µM] (active) | 105% [100 µM] (inactive) and 21.6% [100 µM] (inactive)
6 | CC1(C)Oc2ccc3c(=O)cc(-c4ccc(F)cc4)oc3c2C1C(=O)O (configuration not stated) | 78.1% [100 µM] (inactive) and 87.8% [100 µM] (inactive) | 100% [100 µM] (inactive) and 99.3% [100 µM] (inactive)
7 | NC(=O)CC1OC(=O)Cc2cc3c(c(O)c21)C(=O)c1c(O)cccc1C3=O (configuration not stated) | 67.9% [100 µM] (inactive) | 57.5% [100 µM] (inactive)
8 | C[C@@H]1C[C@@H]2OC(=O)[C@]3(C)[C@H]2[C@@H](OC3(C)O)[C@]2(C)C(=O)C=C[C@@H]12 (some centres not stated) | -84.2% [100 µM] (active) and -97.9% [100 µM] (active) | -7.81% [100 µM] (active) and -18.5% [100 µM] (active)
9 | Cc1ccc(OCC2OC(n3cnc4nc(Cl)nc(Cl)c43)CC2Oc2ccc(C)cc2)cc1 (configuration not stated) | -72.2% [100 µM] (active) and -100% [100 µM] (active) | 1.81% [100 µM] (active) and -100% [100 µM] (active)
10 | Cc1ccc(/C=N/Nc2ccccn2)s1 | 74.5% [100 µM] (inactive) and 87.7% [100 µM] (inactive) | 147% [100 µM] (inactive) and 60.9% [100 µM] (inactive)
11 | Cc1ccc(/C=N/Nc2cnccn2)s1 | 58.8% [100 µM] (inactive) and 98.5% [100 µM] (inactive) | 116% [100 µM] (inactive) and 93% [100 µM] (inactive)
12 | C=C1C(=O)OC2/C=C(\CO)CC/C=C(\CO)CC(OC(=O)C(C)C)C12 (configuration not stated) | -89.5% [100 µM] (active) and -98.8% [100 µM] (active) | -97% [100 µM] (active) and -96.5% [100 µM] (active)
13 | COC(=O)/C=C\C(C#N)(C#N)N=Cc1ccsc1 | -87.5% [100 µM] (active) and -74.6% [100 µM] (active) | -98.5% [100 µM] (active) and -84.4% [100 µM] (active)
14 | Cc1ccc(C)c(NC(=O)/C(=N\N)C(c2cnc3ccc([N+](=O)[O-])cc3n2)[N+](=O)[O-])c1 (configuration not stated) | 46.3% [100 µM] (inactive) and 15.7% [100 µM] (inactive) | 146% [100 µM] (inactive) and 18.1% [100 µM] (inactive)
15 | Fc1ccc(Nc2nc(Cl)c3[nH]cnc3n2)cc1Cl | 68% [100 µM] (inactive) and 34.7% [100 µM] (inactive) | 48.7% [100 µM] (inactive) and -27.6% [100 µM] (active)
16 | CC1(C)S[C@H](CN)N[C@H]1C(=O)OC(c1ccccc1)c1ccccc1 | 34.2% [100 µM] (inactive) and -100% [100 µM] (active) | 49% [100 µM] (inactive) and -32.5% [100 µM] (active)
17 | COc1ccc2nc(N/N=C/c3ccc(C)s3)cc(C)c2c1 | -97.7% [100 µM] (active) and -100% [100 µM] (active) | -94.1% [100 µM] (active) and -97.3% [100 µM] (active)
18 | NC1N=C(c2ccc(Cl)cc2)C2=C(N1)c1ccccc1CC2 (configuration not stated) | 36.7% [100 µM] (inactive) and -55.8% [100 µM] (active) | 76.2% [100 µM] (inactive) and -97.6% [100 µM] (active)

Row | SMILES | growth [1] | growth [2]
19 | N/N=C(\C(=O)Nc1ccc([N+](=O)[O-])cc1)C(C1=Nc2cc([N+](=O)[O-])ccc2NC1)[N+](=O)[O-] (configuration not stated) | 42.3% [100 µM] (inactive) and 14.7% [100 µM] (inactive) | 117% [100 µM] (inactive) and 4.46% [100 µM] (active)
20 | CCC(C)C1(O)OC2CC3(C)OC(=CC3=O)/C(C)=C\C3OC(=O)C1(C)C32 (configuration not stated) | -34.4% [100 µM] (active) and -100% [100 µM] (active) | 41.8% [100 µM] (inactive) and -90.7% [100 µM] (active)
21 | CCn1c2c(c3ccccc3c1=O)C(=O)c1ccccc1-2 | 62.3% [100 µM] (inactive) and 2.6% [100 µM] (active) | 73.6% [100 µM] (inactive) and -93.6% [100 µM] (active)
22 | COc1ccc2cc1Oc1ccc(cc1)C[C@@H]1c3cc(c(OC)cc3CCN1C)Oc1c(OC)c(OC)cc3c1[C@H](C2)N(C)CC3 | 20.3% [100 µM] (inactive) and -83.9% [100 µM] (active) | 33.5% [100 µM] (inactive) and -100% [100 µM] (active)
23 | COc1cc(-c2nc(SC)nc3c2CCc2ccccc2-3)cc(OC)c1OC | 42.6% [100 µM] (inactive) and 23.7% [100 µM] (inactive) | 41.4% [100 µM] (inactive) and 11% [100 µM] (inactive)
24 | CC1CC(=O)N(N(C)C)C2(C#N)C(=O)N=C(N)C12C#N (configuration not stated) | -84.2% [100 µM] (active) and -92.9% [100 µM] (active) | -31.9% [100 µM] (active) and -94.2% [100 µM] (active)
25 | COc1cc(C)c2c(c1C=O)Oc1c(c(C)c(O)c3c1C(O)OC3=O)OC2=O (configuration not stated) | -82.4% [100 µM] (active) and 98.2% [100 µM] (inactive) | -0.673% [100 µM] (active) and 99.4% [100 µM] (inactive)
26 | C=CCn1c2c(c3ccccc3c1=O)C(=O)c1ccccc1-2 | 66.9% [100 µM] (inactive) and 11.1% [100 µM] (inactive) | 47.5% [100 µM] (inactive) and -35.9% [100 µM] (active)
27 | COc1ccc(C2c3cc4c(c(OC)c3CC3OCC(=O)C32)OCO4)cc1OC (configuration not stated) | 26% [100 µM] (inactive) and 3.65% [100 µM] (active) | 46.4% [100 µM] (inactive) and -11% [100 µM] (active)
28 | CCOc1cc2c(cc1O)/C(=N/NS(=O)(=O)c1ccc(C)cc1)C[C@@H]1[C@@H]2CC[C@]2(C)[C@@H](O)CC[C@@H]12 | -88.9% [100 µM] (active) | -22.6% [100 µM] (active)
29 | C=C(C)C(=O)OC1CC2(C)OC(=CC2=O)C(C)CC2OC(=O)C(=C)C12 (configuration not stated) | -97% [100 µM] (active) | -96.8% [100 µM] (active)
30 | C=C1CC2(C)CCC(OC(=O)C3(C)OC3C)C(C)(OC(C)=O)C2CC1=C(C)C (configuration not stated) | 75.8% [100 µM] (inactive) and 12.7% [100 µM] (inactive) | 89.2% [100 µM] (inactive) and 49.5% [100 µM] (inactive)
31 | N#C/C=C1\C=CC(O)C(O)C1OC1OC(CO)C(O)C(O)C1O (configuration not stated) | 95% [100 µM] (inactive) and 88.4% [100 µM] (inactive) | 97.1% [100 µM] (inactive) and 93.8% [100 µM] (inactive)
32 | CSc1nc(Br)nc2ncn(C3CC(Oc4ccc(C)cc4)C(COc4ccc(C)cc4)O3)c12 (configuration not stated) | 84.5% [100 µM] (inactive) and -65.3% [100 µM] (active) | 111% [100 µM] (inactive) and -100% [100 µM] (active)
33 | COc1cc2oc3c(c(=O)c2c(O)c1/C=C/C(C)C)CCC(C)(C)Oc1cc(O)ccc1-3 | -23.1% [100 µM] (active) and -100% [100 µM] (active) | 35% [100 µM] (inactive) and -96.5% [100 µM] (active)
34 | O=C(NC1=NC2C=CC([N+](=O)[O-])=CC2S1)C(=O)Nn1c(=S)[nH]c2ccccc2c1=O (configuration not stated) | -8.33% [100 µM] (active) and 16.8% [100 µM] (inactive) | 7.66% [100 µM] (active) and 13.1% [100 µM] (inactive)
35 | CC1CC2(OC2C)C(=O)OC2CCN(C)C/C=C(/COC(=O)C1(C)O)C2=O (configuration not stated) | 89.6% [100 µM] (inactive) and 94.3% [100 µM] (inactive) | 97.2% [100 µM] (inactive) and 101% [100 µM] (inactive)
36 | Clc1ccc(C2C3COc4ccccc4C3=NN2c2ccccc2)cc1 (configuration not stated) | 37.4% [100 µM] (inactive) and 0.301% [100 µM] (active) | 77% [100 µM] (inactive) and 31.3% [100 µM] (inactive)
